PubChem BioAssay
“And” between values parts separate entries of the source, which are not always exact repeats. Identical values can stand only once. Results filed as inconclusive are left out. Some compounds were tested as several samples or in several runs, with calls that do not always agree. The source made the active and inactive calls. Unless noted, no stated cut-off is given here; in the data, active means inhibition above about 80%; inactive means the rest.

How the values were obtained:
[1] = SU-DIPG-VI glioma cell viability, MIPE4.0 library, CellTiter-Glo luminescence, qHTS (AID 1347066; cut-off not given, nearly all actives have AC50 up to about 30 µM;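 further: cells exposed to compound for 48 hours before readout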); details: CellTiter-Glo ATP luminescence
[2] = inhibitors of Cryptococcus chitosan production, flow cytometry, Cibacron Brilliant Red staining (AID 1347148; call rule not given here;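 further: compound exposure lasted three days at 37 degrees C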); details: Cryptococcus neoformans chitosan, stronger effect = lower value; at 10 µM unless noted
[3] = phospholipid biosynthesis inhibitors in animal cells, primary screen, cell-based, LOPAC library, screen 4 (AID 1347384; call rule not given here); details: phospholipid biosynthesis inhibition screen, at 10 µM
[4] = survival rescue of mitochondrial mutant cells in low glucose, primary screen, MELAS cybrids, Rieske KO mouse fibroblasts, CellTiter-Glo (AID 1508586;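 active means mean z-score across replicates of 1.96 or higher in either the MELAS or the Rieske mutant cell line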;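 further: z relative to plate mean and SD of compound and empty wells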)
[5] = biological target: NAD(+) hydrolase SARM1 (Homo sapiens) (UniProt Q6SZW1); test: SARM1 TIR NADase inhibitors, cell lysate, NAD-Glo luminescence (AID 1508614;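 active means compound whose remaining NAD level is above about 45 nM, limit read from the data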); details: SAM-TIR HEK293T lysate NADase, at 1 µM, stronger effect = higher value
Sequence of NAD(+) hydrolase SARM1 (Homo sapiens) (Q6SZW1 whole entry, looked up, the tested form may be a part): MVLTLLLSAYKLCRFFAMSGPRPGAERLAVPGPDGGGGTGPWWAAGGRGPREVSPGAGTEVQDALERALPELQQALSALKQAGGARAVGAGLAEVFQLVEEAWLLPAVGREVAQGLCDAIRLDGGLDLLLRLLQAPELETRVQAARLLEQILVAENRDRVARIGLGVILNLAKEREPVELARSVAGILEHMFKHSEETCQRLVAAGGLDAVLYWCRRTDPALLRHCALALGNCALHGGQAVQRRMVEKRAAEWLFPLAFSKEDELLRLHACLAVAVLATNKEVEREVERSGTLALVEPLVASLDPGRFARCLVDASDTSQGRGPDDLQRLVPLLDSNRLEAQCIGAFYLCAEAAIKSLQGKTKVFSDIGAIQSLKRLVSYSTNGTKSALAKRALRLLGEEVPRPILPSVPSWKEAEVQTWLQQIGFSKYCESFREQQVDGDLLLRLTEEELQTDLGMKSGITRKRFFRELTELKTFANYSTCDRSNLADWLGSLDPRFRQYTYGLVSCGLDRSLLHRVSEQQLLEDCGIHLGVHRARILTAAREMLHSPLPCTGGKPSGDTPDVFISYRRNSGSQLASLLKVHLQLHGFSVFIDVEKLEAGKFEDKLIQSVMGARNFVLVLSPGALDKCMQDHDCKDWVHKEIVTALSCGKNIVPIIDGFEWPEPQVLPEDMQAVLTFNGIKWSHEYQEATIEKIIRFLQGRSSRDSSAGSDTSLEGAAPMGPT

[6] = biological target: Mitogen-activated protein kinase 7 (Homo sapiens) (UniProt Q13164); test: ERK5 transactivation activators in reporter cells, primary screen, cell-based, HTS (AID 1508626;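 active means luciferase signal above three times the same-plate solvent-only control wells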;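 further: luciferase driven by Gal4-ERK5 fusion binding five Gal4 sites before minimal TATA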); details: HeLa Gal4-ERK5 transactivation, 18 h, at 5 µM, stronger effect = higher value
Sequence of Mitogen-activated protein kinase 7 (Homo sapiens) (Q13164 whole entry, looked up, the tested form may be a part): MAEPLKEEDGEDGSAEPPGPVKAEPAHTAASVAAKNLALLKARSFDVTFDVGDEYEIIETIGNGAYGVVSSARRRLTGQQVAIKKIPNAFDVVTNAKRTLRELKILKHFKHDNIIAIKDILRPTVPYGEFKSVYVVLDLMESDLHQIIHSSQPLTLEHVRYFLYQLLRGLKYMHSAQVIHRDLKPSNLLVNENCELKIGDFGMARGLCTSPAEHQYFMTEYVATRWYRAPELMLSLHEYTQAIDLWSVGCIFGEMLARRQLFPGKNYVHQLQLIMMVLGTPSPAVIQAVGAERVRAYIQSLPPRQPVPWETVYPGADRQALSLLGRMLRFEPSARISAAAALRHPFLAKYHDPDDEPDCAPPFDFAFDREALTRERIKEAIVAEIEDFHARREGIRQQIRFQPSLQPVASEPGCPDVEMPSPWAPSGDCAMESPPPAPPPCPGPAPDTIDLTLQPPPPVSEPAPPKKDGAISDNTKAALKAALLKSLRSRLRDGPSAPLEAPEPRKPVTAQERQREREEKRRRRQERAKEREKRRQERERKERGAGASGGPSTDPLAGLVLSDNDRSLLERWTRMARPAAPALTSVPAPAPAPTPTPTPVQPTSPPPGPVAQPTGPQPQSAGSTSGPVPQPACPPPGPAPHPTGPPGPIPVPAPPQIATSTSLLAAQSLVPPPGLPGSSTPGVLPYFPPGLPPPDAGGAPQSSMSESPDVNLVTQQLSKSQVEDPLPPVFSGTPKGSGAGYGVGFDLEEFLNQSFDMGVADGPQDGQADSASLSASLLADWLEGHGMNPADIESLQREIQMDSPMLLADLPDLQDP

[7] = viability rescue of complex I mutant cybrids, primary screen, cell-based, galactose medium, ATP luminescence (AID 1645843;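 active means z-score of at least 1.8 in each of two replicates, scored against plate mean and spread of sample wells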;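 further: positive z means more ATP and so rescue of galactose-driven cybrid death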); details: complex I mutant cybrid cells, 72 h, stronger effect = higher value
[8] = sensitizers of A549 cells to miR-34 induction, primary screen, imaging, A549 dox-inducible miR-34, nuclei and caspase counts (AID 1347080;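 active means compounds whose cell count with miR-34 switched on is under 0.7 times the count with it off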); details: A549 miR-34 inducible, Hoechst nuclei count, 48 h
[9] = LFS_MB_P medulloblastoma growth inhibition, cell-based, chromothripsis tumors, cisplatin or BGB combos (AID 1671449); details: LFS_MB_P medulloblastoma cells;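 further: cells exposed for 96 hours; 0% = vehicle DMSO and 100% = killing by high DMSO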
[10] = HDN33 neuroblastoma growth inhibition, cell-based, chromothripsis tumors, cisplatin or BGB combos (AID 1671450); details: HDN33 neuroblastoma cells, stronger effect = higher value;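 further: cells exposed to compound for four days; 0% = vehicle DMSO and 100% = cell killing by high DMSO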
[11] = ICB984 medulloblastoma cell growth inhibition, synergistic combos for chromothripsis tumors, cisplatin or BGB combos (AID 1671451; call rule not given here;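 further: cells exposed for 96 hours before readout; 0% = vehicle DMSO and 100% = killing by high DMSO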); details: ICB984 medulloblastoma cells, drug combinations, stronger effect = higher value
[12] = LFS_MB_1R medulloblastoma cell growth inhibition, synergistic combos for chromothripsis tumors, cisplatin or BGB combos (AID 1671452); details: LFS_MB_1R medulloblastoma cells, stronger effect = higher value;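 further: cells exposed for 96 hours before readout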
[13] = HTB85 osteosarcoma cell growth inhibition, synergistic combos for chromothripsis tumors, BGB or cisplatin IC20 combos (AID 1671453); details: HTB85 osteosarcoma cells, drug combinations, stronger effect = higher value;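 further: cells exposed for 96 hours before readout; 0% = vehicle DMSO and 100% = high DMSO killing control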
[14] = CRL2098 osteosarcoma cell growth inhibition, synergistic combos for chromothripsis tumors, BGB or cisplatin IC20 combos (AID 1671454); details: CRL2098 osteosarcoma cells, drug combinations, stronger effect = higher value;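 further: cells exposed for 96 h before readout; 0% = vehicle DMSO and 100% = killing by high DMSO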
[15] = HD-MB03 medulloblastoma cell growth inhibition, synergistic combos for chromothripsis tumors, BGB or cisplatin IC20 combos (AID 1671455; in the data active means inhibition above about 83%;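 further: 0% = vehicle DMSO and 100% = high DMSO as cytotoxic control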); details: HD-MB03 medulloblastoma cells, stronger effect = higher value
[16] = MELAS cybrid survival, CellTiter-Glo 48 h, stronger effect = higher value
[17] = Rieske KO mouse fibroblast survival, CellTiter-Glo 72 h
[18] = measured here: combination with BGB IC40, at 0.05 µM

Fc1ccc(C(c2ccc(F)cc2)N2CCN(C/C=C/c3ccccc3)CC2)cc1
outcome [1]: inactive | fold fluorescence [2]: 3.48 [at 123.6 µM] (inactive) | outcome [3]: inactive | z-score [4, 16]: -1.68 (inactive) and -0.773 (inactive) | z-score [4, 17]: -0.315 and -0.0521 | remaining NAD [5]: 10 nM (inactive) | luciferase signal [6]: 116 AU (inactive) | z-score [7]: -1.04 (inactive) and -1.24 (inactive) and -2.23 (inactive)

O=c1[nH]cnc2c1ncn2[C@H]1CC[C@@H](CO)O1
outcome [1]: inactive | fold change ([8]; stronger effect = lower value, cell number ratio, induced over uninduced): 0.88 (inactive) and 0.877 (inactive) | fold change ([8]; measured here: relative caspase fold change +Dox/-Dox): 1.12 and 1.04 | cell count ([8]; measured here: total cells with miR-34 induction, stronger effect = lower value): 8250 and 10000 | cell count ([8]; measured here: total cells without miR-34 induction): 9380 and 11400 | z-score [4, 16]: -0.8 (inactive) and -0.278 (inactive) | z-score [4, 17]: -0.19 and -0.4 | z-score [7]: 0.385 (inactive)

O=C(O)c1cccnc1Nc1cccc(C(F)(F)F)c1
outcome [1]: inactive | fold fluorescence [2]: 3.63 [at 177.2 µM] (inactive) | outcome [3]: inactive | z-score [4, 16]: -0.334 (inactive) and -0.267 (inactive) and 0.0798 (inactive) | z-score [4, 17]: -0.307 and -0.187 and -0.378 | remaining NAD [5]: 10 nM (inactive) | luciferase signal [6]: 60 AU (inactive) | z-score [7]: -0.15 (inactive) and 0.22 (inactive)

CC(C)(C)NC(=O)[C@@H]1CN(Cc2cccnc2)CCN1C[C@@H](O)C[C@@H](Cc1ccccc1)C(=O)N[C@H]1c2ccccc2C[C@H]1O
AC50 [1]: 20.9 µM (active) | z-score [4, 16]: -0.264 (inactive) | z-score [4, 17]: 0.0624

O=c1c(-c2ccc(O)cc2)coc2cc(O)cc(O)c12
outcome [1]: inactive | fold fluorescence [2]: 4.75 [at 185 µM] (inactive) | outcome [3]: inactive | z-score [4, 16]: -0.427 (inactive) | z-score [4, 17]: 0.508 | luciferase signal [6]: 276 AU (active) | z-score [7]: 1.99 (active) and 1.98 (inactive) | inhibition ([9]; at 0.5 µM, stronger effect = higher value): -9.97% (inactive) and -4.89% (inactive) | inhibition ([9]; measured here: combination with BGB IC20, at 0.005 µM): -17.8% and -1.45% | inhibition ([9]; measured here: combination with BGB IC40, at 0.005 µM): -18% and -3.22% | inhibition [9, 18]: -25.1% and -11.9% | inhibition ([9]; measured here: combination with cisplatin, at 0.5 µM, stronger effect = higher value): -5.93% and -18.3% | inhibition ([9]; measured here: combination with cisplatin, at 5 µM, stronger effect = higher value): 8.08% and 3.66% | inhibition ([10]; BGB combo, at 5 µM): -47.6% and 34.9% | inhibition ([10]; at 0.5 µM): -42.8% (inactive) and -12.6% (inactive) | inhibition ([10]; cisplatin combo, at 5 µM): -40% and 3.53% | inhibition ([10]; measured here: with BGB IC20 combination, at 0.5 µM): -43.9% and -15.8% | inhibition ([10]; measured here: with cisplatin IC20 combination, at 0.5 µM): -42.3% and -4.37% | inhibition ([10]; single agent, at 5 µM): -15.6% and 2.01% | inhibition ([11]; BGB IC20 combo, at 0.005 µM): 8.8% and -0.198% | inhibition ([11]; BGB IC40 combo, at 0.005 µM): -22.1% and -29.4% | inhibition ([11]; BGB IC40 combo, at 0.05 µM): -7.4% and -6.46% | inhibition ([11]; at 0.5 µM): -34.3% (inactive) and -16.8% (inactive) | inhibition ([11]; cisplatin combo, at 0.05 µM): -11.3% and -9.44% | inhibition ([11]; cisplatin combo, at 0.5 µM): -39.9% and -21.8% | inhibition ([11]; cisplatin combo, at 5 µM): -72.1% and -7.73% | inhibition ([11]; measured here: 5 uM single agent, at 5 µM): -9.66% and -12.4% | inhibition ([12]; at 0.5 µM): -22.6% (inactive) and -10.7% (inactive) | inhibition [12, 18]: -45.5% and -14.8% | inhibition ([12]; measured here: combination with cisplatin, at 0.5 µM): -45.5% and -6.51% | inhibition ([12]; measured here: combination with cisplatin, at 5 µM): -62.6% and -7.84% | inhibition ([13]; at 0.5 µM): -23.1% (inactive) and -8.31% (inactive) | inhibition ([13]; measured here: with BGB IC20, at 0.5 µM): -24.9% and -17.6% | inhibition ([13]; measured here: with BGB IC20, at 5 µM): -18.6% and -5.83% | inhibition ([13]; measured here: with cisplatin IC20, at 0.5 µM): -32.2% and -12.6% | inhibition ([13]; measured here: with cisplatin IC20, at 5 µM): -33.6% and -5.76% | inhibition ([13]; single agent, at 5 µM): -0.415% and -6.72% | inhibition ([14]; at 0.5 µM): -89.3% (inactive) and -22.4% (inactive) | inhibition ([14]; measured here: combination with BGB at IC20, at 0.5 µM): -68.7% and -13.6% | inhibition ([14]; measured here: combination with cisplatin at IC20, at 0.5 µM): -148% and -31.4% | inhibition ([15]; at 0.5 µM): -19.5% (inactive) and -5.86% (inactive) | inhibition ([15]; measured here: combo with BGB at IC20, at 0.5 µM): -19.9% and -0.815% | inhibition ([15]; measured here: combo with cisplatin at IC20, at 0.5 µM): -26.5% and -4.16%
